Most compounds without a hit are left out; they make up all but 3% or so of the library.
KCNH2 3.1 block: KCNH2 3.1 (human) potassium channel inhibition | activity change, % (tested at about 1.8 µM) | U2OS KCNH2 3.1, thallium flux FluxOr; stronger effect = lower value | AID 720553 | 340,000 tested, 0.95% active;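 active = maximum activity change below -70%; inconclusive = maximum activity change from -70% to -50%; inactive = maximum activity change above -50%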;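 note: thallium influx rate constant from kinetic fluorescence after stimulation buffer; % is set by controls: 0 for no effect and ±100 for the full control effect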
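Kinetic fluorescence (2 min after stimulation buffer) measures Tl+ influx through KCNH2 3.1 expressed by viral transduction in U2OS cells; the rate constant is normalized against DMSO controls serving as positive and negative references.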
Chronic BCR inh: chronic active BCR signaling inhibition; AID 493014; 340,000 tested, 0.05% active; Potency, µM (titrated, usually from 46.1 µM), without a hit: at the highest dose activity change, negative = inhibition, actives largely listed as inhibitors; ABC-DLBCL IkBa-CBG/CBR reporter, luminescence ratio, 4 h; active = well fitted inhibition curve with a large enough effect in the signal ratio, with a control signal flat, not every such curve was filed as active; inconclusive = small, poorly fitted or top-dose-only effect, or effect the other way, or a change in a side signal; the % refers to the signal ratio;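 note: potency is the fitted concentration of half-maximal effect; plate controls were basal doxycycline-induced cells for no effect and cells given 10 µM MG132 for full effect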
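Doxycycline induced both beetle luciferases in TMD8 lymphoma cells; IKK-driven degradation limits the IkappaBalpha-fused green signal, while red luminescence normalises for cell number and nonspecific effects. Compounds tested up to 46 uM, 4 hrs.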
12-LOX inh: ALOX12 (human) lipoxygenase inhibition; Potency, µM (titrated, usually from 108 µM), without a hit: at the top dose activity change, negative = inhibition, most hits filed as inhibitors; purified 12hLO, xylenol orange hydroperoxide absorbance; 580,000 tested, 1.1% active; note: potency is the fitted concentration of half-maximal effect; % is set by controls: 0 for no effect and ±100 for the full control effect
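Purified human 12hLO at 150 nM in 25 mM Hepes, 0.01% Triton X-100, pH 7.0, preincubated 15 min at room temperature with compound. Reaction started with 40 uM arachidonic acid, 30 min at room temperature. Hydroperoxide measured by Fe-xylenol orange, 573/405 nm absorbance ratio.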
hERG WT inh: KCNH2 (human, wildtype) channel inhibition. Q12809. U2OS, BacMam KCNH2, thallium flux FluxOr; stronger effect = lower value. activity change, % at 1.84 µM. 340,000 tested, 0.37% active. AID 720551;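 active = maximum activity change below -70%; inconclusive = maximum activity change between -70% and -50%; inactive = maximum activity change above -50%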; note: % is set by controls: 0 for no effect and ±100 for the full control effect
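U2OS cells were transduced with wild-type KCNH2 virus (2.03 x 10^8 / mL) for 4 h at room temperature, then cultured overnight at 37 C. Thallium flux was read with FluxOr dye. Rate constants were normalized to DMSO controls.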
ClpP mod: qHTS Assay for Activators of ClpP; 340,000 tested, 1.9% active; AID 651965, 2013; Potency, µM (titrated, usually from 57.5 µM), inactives show at the top dose activity change, negative = active; ATP-dependent Clp protease proteolytic subunit (Bacillus subtilis (strain 168)), P80244; purified B. subtilis ClpP, FRET peptide cleavage, 20 min; active = well fitted falling curve with a large enough effect; inconclusive = small, poorly fitted or top-dose-only effect; inactive = no such curve, though single readings can be large or run the other way; note: potency is the fitted concentration of half-maximal effect; the source files actives as falling curves though it sought activators and does not explain the sign; nearly all actives have a fitted effect of over 65% in size
Target sequence (P80244 whole entry, looked up): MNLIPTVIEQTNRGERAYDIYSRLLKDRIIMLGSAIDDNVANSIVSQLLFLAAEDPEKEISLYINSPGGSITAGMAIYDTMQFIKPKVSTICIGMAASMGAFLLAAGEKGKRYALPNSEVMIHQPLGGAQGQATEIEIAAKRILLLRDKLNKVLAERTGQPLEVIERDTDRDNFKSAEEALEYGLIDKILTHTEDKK
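ClpP 10 microg/mL final, pH 8 Tris/KCl buffer with BSA, glycerol, Tween-20; compound pinned in; FRET-FV substrate; RT 20 min; Ex320/Em430; ΔFRET vs ADEP 5.8 microM, DMSO, no enzyme.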
LDHA inh: LDHA (human) enzyme inhibition; P00338; purified LDHA, NADH/diaphorase-resazurin fluorescence; stronger effect = lower value; activity change, % (values are at about 110 or 230 µM); 480,000 tested, 0.15% active; AID 1347041; in the data active = activity change below about -30%; inconclusive = mostly about -25% to -30%;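 note: plate controls were DMSO wells for no effect and wells without enzyme for full effect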
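Remaining NADH was detected by diaphorase (0.133 mg/mL) converting 37 µM resazurin to fluorescent resorufin, read at 0 and 20 minutes. The preceding 5-minute room-temperature reaction used 2 nM LDHA, 0.2 mM sodium pyruvate and 0.06 mM NADH at pH 7.4.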
ClpP validation: validation of B. subtilis ClpP protease hits (inhibitors); Potency, µM (doses to about 57.5 µM), without a hit: at the highest dose activity change, negative = inhibition, most hits filed as inhibitors; shares compounds with ClpP mod; AID 743245; 470 tested, 40% active; purified B. subtilis ClpP, FRET-FV substrate cleavage, 20 min; note: potency is the fitted concentration of half-maximal effect; % is set by controls: 0 for no effect and ±100 for the full control effect; nearly all actives have a fitted effect of over 70% in size
* hit, by the source's call; [ ] = another dose, or the depositor's remark. Unless noted, calls come from the whole dose curve; as a rule, active = well fitted curve in the direction sought with a large enough effect; inconclusive = small, poorly fitted or top-dose-only effect, or another doubt; inactive = no such curve, though single readings can be large; an effect the other way counts as inactive or inconclusive.

`COC(=O)c1[nH]c2cc(OC)ccc2c1NC(=O)CCN1CCN(c2cccc(C)c2C)CC1` gave KCNH2 3.1 block -91*, Chronic BCR inh -2%, 12-LOX inh -23%, hERG WT inh 6, ClpP mod 25µM* and LDHA inh -2.
`CCOC(=O)c1cc2occc2n1CC(=O)N1CCCc2ccccc21` gave KCNH2 3.1 block -4, Chronic BCR inh 10%, 12-LOX inh 1%, hERG WT inh -2, ClpP mod 96%, LDHA inh -3 and ClpP validation 0%.
CCNc1ccc(C(=O)OCC(=O)N2CCCC2)cc1[N+](=O)[O-] was read as KCNH2 3.1 block -2, Chronic BCR inh -13%, 12-LOX inh -15%, hERG WT inh 10, ClpP mod 98%, LDHA inh -6 and ClpP validation -1%.
`CC(Sc1ncnc2nc[nH]c12)c1ccccc1` (stereo not drawn) gave 12-LOX inh 8% and LDHA inh 1.
COc1ccc(NCc2cc3cc4c(cc3n(CC(=O)Nc3ccc(C)c(C)c3)c2=O)OCO4)cc1 was read as 12-LOX inh 8%, ClpP mod 60%, LDHA inh 3 and ClpP validation inconclusive.
Screening O=C(Nc1ccccc1)N1CCCC1c1ccc(Cl)cc1 (stereo not drawn) returned 12-LOX inh 7% and LDHA inh 1.
O=C(Nc1ccc(F)cc1)c1sc2cc(C(F)(F)F)cnc2c1-c1cccs1 was read as KCNH2 3.1 block -49, Chronic BCR inh inconclusive, 12-LOX inh 0%, hERG WT inh -4, ClpP mod 63%, LDHA inh -10 and ClpP validation -14%.
CCOc1ccc(/C=N/O)c(OC)c1 was read as 12-LOX inh 23% and LDHA inh 4.
`O=C(O)C(Cc1ccccc1)N1C(=O)/C(=C/c2cccs2)SC1=S` (stereo not drawn) gave KCNH2 3.1 block 2, Chronic BCR inh -1%, 12-LOX inh inconclusive, hERG WT inh 8 and LDHA inh -4.
Screening CCOc1ccccc1NC(=O)c1cc2ccccc2o1 returned KCNH2 3.1 block -10, 12-LOX inh -3%, hERG WT inh inconclusive, ClpP mod 53%, LDHA inh -1 and ClpP validation -14%.
CCCN(CC(=O)Nc1ccccc1C)C(=O)c1ccc(-c2ccc(C(C)=O)cc2)o1 was read as KCNH2 3.1 block 15, Chronic BCR inh inconclusive, hERG WT inh 9, ClpP mod 8.9µM*, LDHA inh -5 and ClpP validation 19µM*.
`CCCOC(=O)c1nc2ccccc2nc1NCc1ccc2c(c1)OCO2` gave 12-LOX inh inconclusive and LDHA inh 2.
For Clc1ccc(N2N=C(c3cccs3)CC2c2ccco2)cc1 (stereo not drawn) the results were KCNH2 3.1 block -1, Chronic BCR inh inconclusive, 12-LOX inh -1%, hERG WT inh 12, ClpP mod 3.5µM*, LDHA inh 1 and ClpP validation 27µM*.
For COc1ccc(-c2cc(C(F)(F)F)nc(-n3cc(Cl)cn3)n2)cc1 the results were KCNH2 3.1 block -16, Chronic BCR inh -2%, 12-LOX inh -18%, hERG WT inh 2, ClpP mod 4µM*, LDHA inh -5 and ClpP validation 22µM*.
`CCCN(CCC(=O)Nc1cc(OC)cc(OC)c1)CC1CC1` gave KCNH2 3.1 block 15, Chronic BCR inh -1%, 12-LOX inh inconclusive, hERG WT inh 1, ClpP mod 35%, LDHA inh 21 and ClpP validation -7%.
Fc1ccc(CNc2cnccn2)cc1 was read as KCNH2 3.1 block -17, Chronic BCR inh -5%, 12-LOX inh 24%, hERG WT inh 0, ClpP mod 3.2µM*, LDHA inh -15 and ClpP validation 22µM*.
Screening Cc1cccc(-c2cc3nc(C)cc(N4CC(C)CC(C)C4)n3n2)c1 (stereo not drawn) returned KCNH2 3.1 block -120*, Chronic BCR inh -1%, 12-LOX inh -20%, hERG WT inh -2, ClpP mod 0.79µM*, LDHA inh -4 and ClpP validation -5%.
`Cc1ccc(-c2cc3nc(-c4ccccc4)cc(N4CCC5(CC4)OCCO5)n3n2)cc1` gave KCNH2 3.1 block -18, Chronic BCR inh -4%, 12-LOX inh 0%, hERG WT inh -1, ClpP mod 7.1µM*, LDHA inh 2 and ClpP validation 4%.
COCCn1nnnc1C(C(C)C)N(Cc1ccccc1)Cc1cc2cc(OC)ccc2[nH]c1=O (stereo not drawn) was read as KCNH2 3.1 block 0, Chronic BCR inh inconclusive, 12-LOX inh inconclusive, hERG WT inh 1, ClpP mod -21% and LDHA inh -2.
Screening COc1cc(/C=C/C(=O)OCCOc2ccccc2F)ccc1OC(F)F returned 12-LOX inh 6% and LDHA inh 7.
For Cc1ccc(C)c(N(CC(=O)Nc2ccc(-c3nc4ccc(C)cc4s3)cc2)S(C)(=O)=O)c1 the results were KCNH2 3.1 block -2, Chronic BCR inh 12%, 12-LOX inh 16%, hERG WT inh -2, ClpP mod 10µM*, LDHA inh -4 and ClpP validation 31µM*.
`COc1ccc(S(=O)(=O)N2CCC(CN3C(=O)c4cccc5cccc(c45)C3=O)CC2)cc1` gave KCNH2 3.1 block -18, Chronic BCR inh -10%, 12-LOX inh -3%, hERG WT inh -6, ClpP mod 10µM*, LDHA inh -4 and ClpP validation 24µM*.
Screening O=C(Nc1cccc(-c2nc3ccccc3o2)c1)c1ccc(-c2ccc(Br)cc2)o1 returned 12-LOX inh inconclusive, ClpP mod 4µM*, LDHA inh -5 and ClpP validation 11%.
`COc1ccc(NC(=O)c2nc[nH]c2C(=O)Nc2ccccc2C)cc1` gave KCNH2 3.1 block 5, Chronic BCR inh -7%, 12-LOX inh 0%, hERG WT inh 15, ClpP mod 72%, LDHA inh -6 and ClpP validation -12%.
`O=C(c1ccncc1)N1CCN(S(=O)(=O)c2cccc(Cl)c2)CC1` gave KCNH2 3.1 block 9, Chronic BCR inh 4%, 12-LOX inh -20%, hERG WT inh 6, ClpP mod 3.2µM*, LDHA inh -13 and ClpP validation 0%.
Screening CN(C)c1ccc(/C=N/NC(=O)c2nnn(-c3nonc3N)c2CN2CCCCCC2)cc1 returned KCNH2 3.1 block -38, 12-LOX inh 4%, hERG WT inh 7, ClpP mod -5% and LDHA inh -7.
`COc1ccc(-c2ccnc(-c3ccc(OCCCF)cc3)n2)cc1` gave KCNH2 3.1 block 0, Chronic BCR inh 1%, 12-LOX inh 222%, hERG WT inh 12, ClpP mod 7.9µM*, LDHA inh 2 and ClpP validation -7%.

Screens as filed in PubChem BioAssay.
